Source: publication PMC11102866, “Nucleosome-bound NR5A2 structure reveals pioneer factor mechanism by DNA minor groove anchor competition”

B1: 8 (nucleosome)
DNA 1: ATCCTGGAGATCAAGGCCACCGAGGCCGCTCAATTGGTCGTAGACAGCTCTAGCACCGCTTAAACGCACGTACGCGCTGTCCCCCGCGTTTTAACCGCCAAGGGGATTACTCCCTAGTCTCCAGGCACGTGTCAGATATATACATCCTGTGAT
DNA 2: ATCACAGGATGTATATATCTGACACGTGCCTGGAGACTAGGGAGTAATCCCCTTGGCGGTTAAAACGCGGGGGACAGCGCGTACGTGCGTTTAAGCGGTGCTAGAGCTGTCTACGACCAATTGAGCGGCCTCGGTGGCCTTGATCTCCAGGAT
modifications: reconstituted with mouse histones H2A, H2B, H3.3 and H4
B2: 9 (nucleosome)
DNA 1: ATCCTGGAGAATCAAGGCCACGAGGCCGCTCAATTGGTCGTAGACAGCTCTAGCACCGCTTAAACGCACGTACGCGCTGTCCCCCGCGTTTTAACCGCCAAGGGGATTACTCCCTAGTCTCCAGGCACGTGTCAGATATATACATCCTGTGAT
DNA 2: ATCACAGGATGTATATATCTGACACGTGCCTGGAGACTAGGGAGTAATCCCCTTGGCGGTTAAAACGCGGGGGACAGCGCGTACGTGCGTTTAAGCGGTGCTAGAGCTGTCTACGACCAATTGAGCGGCCTCGTGGCCTTGATTCTCCAGGAT
modifications: reconstituted with mouse histones H2A, H2B, H3.3 and H4
B3: 69 (nucleosome)
DNA 1: ATCCTGGAGAATCCCGGTGCCGAGGCCGCTCAATTGGTCGTAGACAGCTCTAGCACCGCTTAAACGCACGTTCAAGGCCACCCCCGCGTTTTAACCGCCAAGGGGATTACTCCCTAGTCTCCAGGCACGTGTCAGATATATACATCCTGTGAT
DNA 2: ATCACAGGATGTATATATCTGACACGTGCCTGGAGACTAGGGAGTAATCCCCTTGGCGGTTAAAACGCGGGGGTGGCCTTGAACGTGCGTTTAAGCGGTGCTAGAGCTGTCTACGACCAATTGAGCGGCCTCGGCACCGGGATTCTCCAGGAT
modifications: reconstituted with mouse histones H2A, H2B, H3.3 and H4
B4: 73 (nucleosome)
DNA 1: ATCCTGGAGAATCCCGGTGCCGAGGCCGCTCAATTGGTCGTAGACAGCTCTAGCACCGCTTAAACGCACGTACGCTCAAGGCCACGCGTTTTAACCGCCAAGGGGATTACTCCCTAGTCTCCAGGCACGTGTCAGATATATACATCCTGTGAT
DNA 2: ATCACAGGATGTATATATCTGACACGTGCCTGGAGACTAGGGAGTAATCCCCTTGGCGGTTAAAACGCGTGGCCTTGAGCGTACGTGCGTTTAAGCGGTGCTAGAGCTGTCTACGACCAATTGAGCGGCCTCGGCACCGGGATTCTCCAGGAT
modifications: reconstituted with mouse histones H2A, H2B, H3.3 and H4
B5: 70 (nucleosome)
DNA 1: ATCCTGGAGAATCCCGGTGCCGAGGCCGCTCAATTGGTCGTAGACAGCTCTAGCACCGCTTAAACGCACGTATCAAGGCCACCCCGCGTTTTAACCGCCAAGGGGATTACTCCCTAGTCTCCAGGCACGTGTCAGATATATACATCCTGTGAT
DNA 2: ATCACAGGATGTATATATCTGACACGTGCCTGGAGACTAGGGAGTAATCCCCTTGGCGGTTAAAACGCGGGGTGGCCTTGATACGTGCGTTTAAGCGGTGCTAGAGCTGTCTACGACCAATTGAGCGGCCTCGGCACCGGGATTCTCCAGGAT
modifications: reconstituted with mouse histones H2A, H2B, H3.3 and H4
B6: 72 (nucleosome)
DNA 1: ATCCTGGAGAATCCCGGTGCCGAGGCCGCTCAATTGGTCGTAGACAGCTCTAGCACCGCTTAAACGCACGTACGTCAAGGCCACCGCGTTTTAACCGCCAAGGGGATTACTCCCTAGTCTCCAGGCACGTGTCAGATATATACATCCTGTGAT
DNA 2: ATCACAGGATGTATATATCTGACACGTGCCTGGAGACTAGGGAGTAATCCCCTTGGCGGTTAAAACGCGGTGGCCTTGACGTACGTGCGTTTAAGCGGTGCTAGAGCTGTCTACGACCAATTGAGCGGCCTCGGCACCGGGATTCTCCAGGAT
modifications: reconstituted with mouse histones H2A, H2B, H3.3 and H4
B7: 65 (nucleosome)
DNA 1: ATCCTGGAGAATCCCGGTGCCGAGGCCGCTCAATTGGTCGTAGACAGCTCTAGCACCGCTTAAACGCTCAAGGCCACTGTCCCCCGCGTTTTAACCGCCAAGGGGATTACTCCCTAGTCTCCAGGCACGTGTCAGATATATACATCCTGTGAT
DNA 2: ATCACAGGATGTATATATCTGACACGTGCCTGGAGACTAGGGAGTAATCCCCTTGGCGGTTAAAACGCGGGGGACAGTGGCCTTGAGCGTTTAAGCGGTGCTAGAGCTGTCTACGACCAATTGAGCGGCCTCGGCACCGGGATTCTCCAGGAT
modifications: reconstituted with mouse histones H2A, H2B, H3.3 and H4
B8: 68 (nucleosome)
DNA 1: ATCCTGGAGAATCCCGGTGCCGAGGCCGCTCAATTGGTCGTAGACAGCTCTAGCACCGCTTAAACGCACGTCAAGGCCATCCCCCGCGTTTTAACCGCCAAGGGGATTACTCCCTAGTCTCCAGGCACGTGTCAGATATATACATCCTGTGAT
DNA 2: ATCACAGGATGTATATATCTGACACGTGCCTGGAGACTAGGGAGTAATCCCCTTGGCGGTTAAAACGCGGGGGATGGCCTTGACGTGCGTTTAAGCGGTGCTAGAGCTGTCTACGACCAATTGAGCGGCCTCGGCACCGGGATTCTCCAGGAT
modifications: reconstituted with mouse histones H2A, H2B, H3.3 and H4
B9: 71 (nucleosome)
DNA 1: ATCCTGGAGAATCCCGGTGCCGAGGCCGCTCAATTGGTCGTAGACAGCTCTAGCACCGCTTAAACGCACGTACTCAAGGCCACCCGCGTTTTAACCGCCAAGGGGATTACTCCCTAGTCTCCAGGCACGTGTCAGATATATACATCCTGTGAT
DNA 2: ATCACAGGATGTATATATCTGACACGTGCCTGGAGACTAGGGAGTAATCCCCTTGGCGGTTAAAACGCGGGTGGCCTTGAGTACGTGCGTTTAAGCGGTGCTAGAGCTGTCTACGACCAATTGAGCGGCCTCGGCACCGGGATTCTCCAGGAT
modifications: reconstituted with mouse histones H2A, H2B, H3.3 and H4
B10: 61 (nucleosome)
DNA 1: ATCCTGGAGAATCCCGGTGCCGAGGCCGCTCAATTGGTCGTAGACAGCTCTAGCACCGCTTAATCAAGGCCACGCGCTGTCCCCCGCGTTTTAACCGCCAAGGGGATTACTCCCTAGTCTCCAGGCACGTGTCAGATATATACATCCTGTGAT
DNA 2: ATCACAGGATGTATATATCTGACACGTGCCTGGAGACTAGGGAGTAATCCCCTTGGCGGTTAAAACGCGGGGGACAGCGCGTGGCCTTGATTAAGCGGTGCTAGAGCTGTCTACGACCAATTGAGCGGCCTCGGCACCGGGATTCTCCAGGAT
modifications: reconstituted with mouse histones H2A, H2B, H3.3 and H4
B11: 64 (nucleosome)
DNA 1: ATCCTGGAGAATCCCGGTGCCGAGGCCGCTCAATTGGTCGTAGACAGCTCTAGCACCGCTTAAACGTCAAGGCCAGCTGTCCCCCGCGTTTTAACCGCCAAGGGGATTACTCCCTAGTCTCCAGGCACGTGTCAGATATATACATCCTGTGAT
DNA 2: ATCACAGGATGTATATATCTGACACGTGCCTGGAGACTAGGGAGTAATCCCCTTGGCGGTTAAAACGCGGGGGACAGCTGGCCTTGACGTTTAAGCGGTGCTAGAGCTGTCTACGACCAATTGAGCGGCCTCGGCACCGGGATTCTCCAGGAT
modifications: reconstituted with mouse histones H2A, H2B, H3.3 and H4
B12: 63 (nucleosome)
DNA 1: ATCCTGGAGAATCCCGGTGCCGAGGCCGCTCAATTGGTCGTAGACAGCTCTAGCACCGCTTAAACTCAAGGCCACGCTGTCCCCCGCGTTTTAACCGCCAAGGGGATTACTCCCTAGTCTCCAGGCACGTGTCAGATATATACATCCTGTGAT
DNA 2: ATCACAGGATGTATATATCTGACACGTGCCTGGAGACTAGGGAGTAATCCCCTTGGCGGTTAAAACGCGGGGGACAGCGTGGCCTTGAGTTTAAGCGGTGCTAGAGCTGTCTACGACCAATTGAGCGGCCTCGGCACCGGGATTCTCCAGGAT
modifications: reconstituted with mouse histones H2A, H2B, H3.3 and H4
B13: 67 (nucleosome)
DNA 1: ATCCTGGAGAATCCCGGTGCCGAGGCCGCTCAATTGGTCGTAGACAGCTCTAGCACCGCTTAAACGCACTCAAGGCCAGTCCCCCGCGTTTTAACCGCCAAGGGGATTACTCCCTAGTCTCCAGGCACGTGTCAGATATATACATCCTGTGAT
DNA 2: ATCACAGGATGTATATATCTGACACGTGCCTGGAGACTAGGGAGTAATCCCCTTGGCGGTTAAAACGCGGGGGACTGGCCTTGAGTGCGTTTAAGCGGTGCTAGAGCTGTCTACGACCAATTGAGCGGCCTCGGCACCGGGATTCTCCAGGAT
modifications: reconstituted with mouse histones H2A, H2B, H3.3 and H4
B14: 62 (nucleosome)
DNA 1: ATCCTGGAGAATCCCGGTGCCGAGGCCGCTCAATTGGTCGTAGACAGCTCTAGCACCGCTTAAATCAAGGCCAGCGCTGTCCCCCGCGTTTTAACCGCCAAGGGGATTACTCCCTAGTCTCCAGGCACGTGTCAGATATATACATCCTGTGAT
DNA 2: ATCACAGGATGTATATATCTGACACGTGCCTGGAGACTAGGGAGTAATCCCCTTGGCGGTTAAAACGCGGGGGACAGCGCTGGCCTTGATTTAAGCGGTGCTAGAGCTGTCTACGACCAATTGAGCGGCCTCGGCACCGGGATTCTCCAGGAT
modifications: reconstituted with mouse histones H2A, H2B, H3.3 and H4
B15: 66 (nucleosome)
DNA 1: ATCCTGGAGAATCCCGGTGCCGAGGCCGCTCAATTGGTCGTAGACAGCTCTAGCACCGCTTAAACGCATCAAGGCCATGTCCCCCGCGTTTTAACCGCCAAGGGGATTACTCCCTAGTCTCCAGGCACGTGTCAGATATATACATCCTGTGAT
DNA 2: ATCACAGGATGTATATATCTGACACGTGCCTGGAGACTAGGGAGTAATCCCCTTGGCGGTTAAAACGCGGGGGACATGGCCTTGATGCGTTTAAGCGGTGCTAGAGCTGTCTACGACCAATTGAGCGGCCTCGGCACCGGGATTCTCCAGGAT
modifications: reconstituted with mouse histones H2A, H2B, H3.3 and H4

The binders below were run against NR5A2 wild type;histone octamer (Homo sapiens;, UniProt O00482;C0HKE1;Q6ZWY9;P84244;P62806 1-541;2-130;2-126;2-136;2-103, |) (assay: SeEN-seq (EMSA of nucleosome library followed by sequencing); 0.8 uM human NR5A2; 20 mM Tris-HCl pH 7.5, 120 mM NaCl, 1 mM MgCl2, 10 uM ZnCl2, 1 mM DTT, 100 ug/ml BSA, room temperature, 30 min; 0.1 uM nucleosome library; high values mean tight binding).
With B1 the binding signal was 2.08 log2 enrichment (bound/unbound, relative to Widom 601).
B2 was tested, and the binding signal was 3.63 log2 enrichment (bound/unbound, relative to Widom 601).
With B3 the binding signal was 0.77 log2 enrichment (bound/unbound, relative to Widom 601).
For B4, the binding signal was 1.28 log2 enrichment (bound/unbound, relative to Widom 601).
With B5 the binding signal was 1.27 log2 enrichment (bound/unbound, relative to Widom 601).
For B6, the binding signal was 1 log2 enrichment (bound/unbound, relative to Widom 601).
For B7, the binding signal was 0.891 log2 enrichment (bound/unbound, relative to Widom 601).
In the case of B8, the binding signal is reported as 0.625 log2 enrichment (bound/unbound, relative to Widom 601).
In the case of B9, the binding signal is reported as 1.13 log2 enrichment (bound/unbound, relative to Widom 601).
For B10, the binding signal was 0.699 log2 enrichment (bound/unbound, relative to Widom 601).
With B11 the binding signal was 0.83 log2 enrichment (bound/unbound, relative to Widom 601).
B12 was tested, and the binding signal was 1.09 log2 enrichment (bound/unbound, relative to Widom 601).
With B13 the binding signal was 0.806 log2 enrichment (bound/unbound, relative to Widom 601).
With B14 the binding signal was 1.24 log2 enrichment (bound/unbound, relative to Widom 601).
For B15, the binding signal was 1.05 log2 enrichment (bound/unbound, relative to Widom 601).

These binders were tested against mouse Nr5a2 wild type;histone octamer (Mus musculus;, UniProt P45448;C0HKE1;Q6ZWY9;P84244;P62806 1-560;2-130;2-126;2-136;2-103, |) (assay: SeEN-seq (EMSA of nucleosome library followed by sequencing); 1.2 uM mouse Nr5a2; 20 mM Tris-HCl pH 7.5, 120 mM NaCl, 1 mM MgCl2, 10 uM ZnCl2, 1 mM DTT, 100 ug/ml BSA, room temperature, 30 min; 0.1 uM nucleosome library; high values mean tight binding).
For B1, the binding signal was 1.69 log2 enrichment (bound/unbound, relative to Widom 601).
For B2, the binding signal was 3.37 log2 enrichment (bound/unbound, relative to Widom 601).
For B3, the binding signal was 0.872 log2 enrichment (bound/unbound, relative to Widom 601).
B4 was tested, and the binding signal was 1.51 log2 enrichment (bound/unbound, relative to Widom 601).
B5 was tested, and the binding signal was 1.51 log2 enrichment (bound/unbound, relative to Widom 601).
In the case of B6, the binding signal is reported as 1.27 log2 enrichment (bound/unbound, relative to Widom 601).
For B7, the binding signal was 1.14 log2 enrichment (bound/unbound, relative to Widom 601).
B8 was tested, and the binding signal was 0.543 log2 enrichment (bound/unbound, relative to Widom 601).
B9 was tested, and the binding signal was 1.45 log2 enrichment (bound/unbound, relative to Widom 601).
With B10 the binding signal was 0.779 log2 enrichment (bound/unbound, relative to Widom 601).
With B11 the binding signal was 0.992 log2 enrichment (bound/unbound, relative to Widom 601).
For B12, the binding signal was 1.1 log2 enrichment (bound/unbound, relative to Widom 601).
For B13, the binding signal was 0.96 log2 enrichment (bound/unbound, relative to Widom 601).
For B14, the binding signal was 1.27 log2 enrichment (bound/unbound, relative to Widom 601).
With B15 the binding signal was 1.15 log2 enrichment (bound/unbound, relative to Widom 601).
